High-throughput results: PubChem, National Center for Advancing Translational Sciences (NCATS)
VACV mCherry inh: vaccinia inhibition (mCherry reporter) | Vaccinia virus mCherry reporter infection, fluorescence | Potency, µM (highest dose often 36.5 µM), actives largely listed as inhibitors | 310,000 compounds, 0.63% hits | AID 720579; calls by dose curve; tested in A549 cells; note: nearly all actives have a fitted effect of over 35% in size
HCMV antiviral: inhibitors of human cytomegalovirus; 410,000 compounds, 4.5% hits; activity change, negative = inhibition, % at 57.5 µM; AID 1259415; HFF cells, HCMV-luciferase reporter, 72 h; hits give low values; in the data active = activity change below about -60%; inconclusive = no clear call, values can overlap the other calls; inactive = above about -39%
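Compounds were evaluated in HFFs infected with an HCMV luciferase reporter virus (MOI 1 PFU/cell). Luciferase in lysates collected 72 h post infection served as the replication measure.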
HCV inhibitor: blocks hepatitis C virus; 340,000 compounds, 3.4% hits; Huh7.5.1 HCVcc-Cre infection, luciferase reporter, 44 h; Potency, µM (series often up to 41.8 µM), hits mostly inhibitors; active = well fitted inhibition curve with a large enough effect; inconclusive = small, poorly fitted or top-dose-only effect, or another doubt; inactive = no such curve, though single readings can be large or run the other way
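Infectious HCVcc-Cre (~0.5 moi) was added to cells just after compound, with cells seeded 4 h earlier at 1,000 per well. Luciferase activity after 44 h culture reported infection; substrate was incubated 15 min at room temperature before reading.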
Lassa entry inh: inhibitors of Lassa virus binding or cell entry; Lassa virus pseudotype entry inhibition, cell reporter; Potency, µM (series often up to 37.9 µM), hits mostly inhibitors; AID 540256; 300,000 compounds, 1.2% hits; calls by dose curve; tested in HEK293 cells; note: nearly all actives have a fitted effect of over 50% in size
MARV entry inh: Marburg virus entry inhibition; Marburg virus pseudotyped entry inhibition, cell reporter; Potency, µM (doses to about 37.8 µM), hits mostly inhibitors; 300,000 compounds, 1.8% hits; calls by dose curve; tested in HEK293 cells
Vaccinia Venus: inhibitors of vaccinia virus (Venus reporter); Vaccinia virus Venus reporter expression, fluorescence; Potency, µM (doses to about 36.5 µM), actives largely listed as inhibitors; 330,000 compounds, 0.46% hits; calls by dose curve; tested in A549 cells; note: nearly all actives have a fitted effect of over 30% in size
A number is an active result; . = inactive; ? = inconclusive; / = no result shown; ! = a repeat was not active; [ ] = another dose, or the depositor's remark. In the library only some 7.8% were active in any assay of this set; here they are far more common.

SMILES	VACV mCherry inh	HCMV antiviral	HCV inhibitor	Lassa entry inh	MARV entry inh	Vaccinia Venus
Cc1ccc(C(=O)N2CCN(c3cccc(Cl)c3)CC2)cc1-n1c(C)nc2cccnc21	.	.	/	.	/	.
COc1ccc(CCNC(=O)CCn2c(=O)c3ccccc3n(CC(=O)Nc3ccccc3F)c2=O)cc1OC	.	.	/	.	.	.
COCCCNC(=S)N1CCC(C(=O)c2ccc(Cl)cc2)CC1	.	.	4µM	?	?	?
COC(=O)c1sc(N)c(C(=O)OC)c1Cn1ncc(Cl)c(Cl)c1=O	?	.	11µM	?	?	.
O=C(N/N=C/c1ccc(Sc2nc3ccccc3[nH]2)o1)c1ccncc1	.	?	.	?	.	.
O=C(N/N=C/c1ccc(Cl)c([N+](=O)[O-])c1)c1cc(-c2ccc3c4c(cccc24)CC3)n[nH]1	.	-74	.	6.3µM	?	.
CC(=O)N1CCc2cc(S(=O)(=O)NC(CC(C)C)C(=O)NCCc3ccccc3)ccc21 (stereo not drawn)	.	.	/	.	.	.
CSC1=NC2(CCN(C(=O)NC3CCCCC3)CC2)N=C1c1ccc(C)cc1	.	.	/	.	/	.
Cc1ccc(Sc2ccc(N3CCCC(C(=O)Nc4ccc(Cl)cc4)C3)nn2)cc1 (stereo not drawn)	?	.	/	?	.	?
O=[N+]([O-])c1ccc2nc(-[n+]3c(-c4ccccc4)cc(-c4ccccc4)cc3-c3ccccc3)[nH]c2c1	?	/	?	23.1µM	?	?
CCOC(=O)Cn1c(=O)oc2cc(S(=O)(=O)Nc3ccccc3F)ccc21	.	.	/	.	.	.
O=C(Nc1ccc(OC(F)F)c(Cl)c1)Nc1ccc2c(c1)OCO2	/	.	18µM	.	.	/
CC(C)c1ccc(C2Sc3ccccc3NC3=C2C(=O)c2ccccc23)cc1 (stereo not drawn)	.	-100	/	.	?	.
CCc1nnc(NC(=O)c2nc(S(=O)(=O)Cc3cccc(C)c3)ncc2Cl)s1	.[7.34 µM]	-101	11µM	?	?	.
CN(C)CCOC1(Cc2ccc(F)cc2)CCC(C(C)(C)C)CC1 (stereo not drawn)	.	?	.	?	11µM	?
Cc1nn(-c2ccccc2)c2c1N(CC(=O)NCc1ccc(N(C)C)cc1)C(=O)CS2	.	.	/	?	/	.
COC(=O)c1c(NC(=O)C(Cl)Cl)sc2c1C(C(=O)OC)CC2 (stereo not drawn)	/	-62	?	/	/	/
CN1CCN(C2=C(NS(=O)(=O)c3cccs3)C(=O)c3ccccc3C2=O)CC1	18µM	.	11µM	?	?	10µM
CCN(CC)c1ccc2c(C)c(-c3ccc(N)cc3)c(=O)oc2c1	/	?	8.9µM	10µM	?	.
CCOC(=O)c1ccccc1Nc1cc(C)nc2nc(-c3ccco3)nn12	.	.	/	?	/	.
O=C(Nc1ccc(N2CCCC2)c(S(=O)(=O)Nc2cccc(C(F)(F)F)c2)c1)c1cccs1	?	?	?	?	1.4µM	?
O=C(NCc1ccccc1F)Nc1nnc([C@H]2C[C@H](O)[C@@H](CO)O2)s1	.	-93	/	/	/	.
O=C1C2C3C=CC(C3=C(c3ccccc3)c3ccccc3)C2C(=O)N1Cc1ccccc1 (stereo not drawn)	/	.	11µM	?	?	.
CC(=O)Nc1nnc2n1CCS2	.	.	/	.	/	.
CCOc1cc(/C=N/NC(=O)c2ccc(O)cc2)ccc1Oc1nc(Cl)ncc1F	/	-71	.	/	/	/
SMILES	VACV mCherry inh	HCMV antiviral	HCV inhibitor	Lassa entry inh	MARV entry inh	Vaccinia Venus
CCOc1ccc2oc(C(=O)OCC(=O)NCC3CCCO3)c(C)c2c1 (stereo not drawn)	.	.	?	11µM	.	.
COc1ccc(-c2cn3c(n2)sc2cc(C(=O)Nc4ccc(C)c(Cl)c4)ccc23)cc1	.	/	/	.	/	.
COc1cc2c(NC3CCN(C(C)C)CC3)nc(N3CCCN(C)CC3)nc2cc1OCCCN1CCCC1	0.89µM	/	/	/	/	1µM
Cc1cccc(C)c1NC(=O)C1(C)CCc2nc3ccccc3n21 (stereo not drawn)	/	.	/	/	/	/
Cc1sc2nc(SCC(=O)C(C)(C)C)n(Cc3ccco3)c(=O)c2c1C	/	-98	?	8.2µM	?	/
COCCNC(=O)CSc1nc2cc3c(cc2c(=O)n1Cc1ccc(C(=O)NCCc2ccc(OC)c(OC)c2)cc1)OCO3	.	.	/	.	/	.
OC(CCN1CCCC1)(c1ccccc1)C1CCCCC1 (stereo not drawn)	.	-60	.[8.37 µM]	?	?	.
COc1cc2nc(N3CCCN(C)CC3)nc(N3CCN(C)CC3)c2cc1OC	.	/	/	/	/	?
